Screening results as filed in PubChem.
Cl transport mod: modulators of human KCC2 chloride dependent transport; AID 1456; KCC2 cells, thallium flux FluoZin-2 fluorescence; actives 2.2% (n = 190,000); B-score of Tl+ flux slope (higher = more flux/activation; lower = inhibition) at 10 µM;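 active = thallium flux slope and its plate-corrected score both differing from the plate sample mean at a set confidence after two filtering rounds, in either direction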;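 also: slope of fluorescence scaled to starting intensity during 10 to 20 s after thallium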
Measles CPE: protection of cells from measles virus | Measles virus-infected cells, CPE protection, absorbance | actives 1.5% (n = 140,000) | AID 841 | protection (pct of control), % at 4 µM; in the data active = protection mostly above about 24%, no sharp cut-off; inactive = mostly below about 26%
HSV augment: increases HSV replication in cells. HSV replication augmentation in cells, fold increase. maximum fold increase. actives 0.005% (n = 220,000); in the data active = maximum fold increase above about 1.5; inconclusive = no clear call, values can overlap the other calls; tested in PC3 cells
ROMK mod: modulates human ROMK potassium channel activity; P48048; Tet-inducible ROMK, thallium flux fluorescence; actives lie on both sides; B-score at 10 µM; actives 2% (n = 130,000);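 active = signal ratio slope over the read window, or its plate-corrected B-score, at least 3 SD from the plate mean, either direction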;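 also: B-score of the F/F0 ratio slope over 7 to 12 s after thallium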
Target sequence (P48048 whole entry, looked up): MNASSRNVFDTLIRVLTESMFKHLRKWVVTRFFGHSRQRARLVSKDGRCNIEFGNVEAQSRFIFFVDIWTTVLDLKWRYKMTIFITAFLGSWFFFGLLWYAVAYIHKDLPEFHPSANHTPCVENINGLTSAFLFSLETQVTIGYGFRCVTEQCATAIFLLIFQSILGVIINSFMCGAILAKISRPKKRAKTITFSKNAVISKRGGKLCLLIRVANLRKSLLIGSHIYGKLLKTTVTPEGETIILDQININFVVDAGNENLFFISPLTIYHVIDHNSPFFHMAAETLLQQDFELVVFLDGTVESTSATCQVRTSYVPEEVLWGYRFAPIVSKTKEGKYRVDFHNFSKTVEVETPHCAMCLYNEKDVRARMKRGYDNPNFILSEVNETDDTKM
Arbovirus inh: blocks arbovirus infection | arbovirus infection cell-based antiviral screen | inhibition, % at 10 µM | actives 0.37% (n = 200,000) | AID 1251; in the data active = inhibition above about 30%
KCC2 sec1: KCC2 (human) modulation, secondary assay | shares compounds with Cl transport mod | HEK293-KCC2, thallium flux, FluoZin2 fluorescence; active compounds read high | normalised thallium flux (F/F0 slope) at 10 µM | actives 15% (n = 3,700) | AID 1713;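 active = thallium flux slope above the same plate's solvent-only control mean plus 3 SD; inconclusive = the two replicate wells disagree; inactive = no significant difference from solvent-only control wells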
KCC2 bumet counter: thallium flux persisting under bumetanide in KCC2 cells, counter-screen secondary assay | shares compounds with Cl transport mod | HEK293-KCC2 + bumetanide/ouabain, thallium flux FluoZin2; active compounds read high | normalized thallium flux at 10 µM | actives 49% (n = 3,700) | AID 1714;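 active = thallium entry rate above the same plate's blocked-transporter control wells by more than 3 SD; inconclusive = the two repeat wells disagree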;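 also: raw slope of fluorescence over initial fluorescence between 10 and 20 s after thallium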
KCC2 secondary2: KCC2 (human) modulation, second secondary assay. HEK293-KCC2, thallium flux FluoZin2 fluorescence; actives lie on both sides; F/F0 rise rate, 10–20 s post-thallium. actives 23% (n = 3,700). AID 1715. normalized thallium flux at 10 µM. shares compounds with Cl transport mod;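 active = thallium flux slope more than 3 SD above or below the plate's solvent-only control mean, mostly below; inconclusive = the two repeat wells disagreed; inactive = no significant shift from solvent-only controls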
HEK counter1: parental HEK flux effect, counter-screen. thallium flux rate (normalised fluorescence) at 10 µM. actives 46% (n = 3,700). HEK293 parental cells, thallium flux FluoZin2, ouabain; baseline-ratio fluorescence slope, 10–20 s after thallium. shares compounds with Cl transport mod;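 active = thallium flux rate significantly above the same plate's solvent-only control wells, beyond their mean plus 3 SD; inconclusive = the two replicate wells gave conflicting results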
KCC2 retest ouab: confirmation of human KCC2 modulators with ouabain. shares compounds with Cl transport mod. HEK293-KCC2, thallium flux FluoZin2 fluorescence; bidirectional: low = inhibitor, high = activator. raw Tl+ flux slope (below DMSO = inhibition, above = activation) at 10 µM. actives 48% (n = 3,700);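 active = thallium flux slope beyond 3 SD from same-plate DMSO control mean in most replicates, usually higher, sometimes lower; inconclusive = repeat tests gave conflicting results; inactive = no significant difference from controls in most replicates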;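 also: slope of initial-normalized fluorescence between seconds 10 and 20 after thallium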
HEK counter2: acts in parental HEK cells, second KCC2 counter-screen; shares compounds with Cl transport mod; HEK293 parental, thallium flux FluoZin-2 fluorescence slope; thallium flux slope at 10 µM; actives 33% (n = 3,700);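 active = thallium flux slope above the same plate's solvent-control mean plus 3 SD in both duplicate wells; inconclusive = duplicate wells that disagreed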;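 also: run without ouabain in cells lacking the KCC2 cotransporter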
Of the large screens only hits and unclear results are named; the others gave an inactive call (follow-up assays come after a bar, where shown). Only some compounds are listed: those with a hit (about 4% of all), similar ones and a draw of the others.

CCCCNc1nc2ccccc2[nH]1	none (no result: Cl transport mod, ROMK mod)
Cn1cnc2c1c(=O)[nH]c(=O)n2C	none (no result: Measles CPE, HSV augment, ROMK mod, Arbovirus inh) | KCC2 sec1 inactive | KCC2 bumet counter inactive | KCC2 secondary2 inactive | HEK counter1 inactive | KCC2 retest ouab inactive | HEK counter2 inactive
CC(=O)C1=C(O)C(=O)N(c2ccc(C)cc2)C1c1ccc([N+](=O)[O-])cc1 (centres undefined)	none (no result: Measles CPE)
Cc1nn(-c2ccc(Cl)cc2)c(=O)c2c(C)noc12	none (no result: Measles CPE, Arbovirus inh)
O=C(CSc1ccc(-c2ccccn2)nn1)Nc1nccs1	none (no result: Measles CPE)
CC1CCCCC1NC(=O)CN1CCN(Cc2ccccc2Cl)C1=O (centres undefined)	none
NC(=O)c1cc(-c2ccccc2)sc1NC(=O)CN1CCCCC1	none (no result: ROMK mod)
Cc1ccc(-c2nn(Cc3ccccc3)cc2/C=C/C(=O)O)cc1	Cl transport mod -4.47 (no result: ROMK mod) | KCC2 sec1 inactive | KCC2 bumet counter inactive | KCC2 secondary2 0.0249 | HEK counter1 inactive | KCC2 retest ouab 0.0133 | HEK counter2 inactive
Nc1nc2ncc(-c3ccsc3)c(N)n2n1	none (no result: Measles CPE)
COc1ccc(S(=O)(=O)NCCSCc2ccco2)cc1Cl	Cl transport mod 6.4 | KCC2 sec1 inactive | KCC2 bumet counter inactive | KCC2 secondary2 inactive | HEK counter1 inactive | KCC2 retest ouab inactive | HEK counter2 inactive
CCN(CC)S(=O)(=O)c1ccc(Cl)c(OC)c1	none (no result: Cl transport mod) | KCC2 sec1 inactive | KCC2 bumet counter inactive | KCC2 secondary2 inactive | HEK counter1 inactive | KCC2 retest ouab inactive | HEK counter2 inactive
COc1ccc(NC(=O)C23CC4CC(C2)CC(c2ccc(C)cc2)(C4)C3)cc1	none (no result: ROMK mod)
Cc1cc(=O)[nH]c(SCC(=O)Nc2nc(-c3ccccc3)cs2)n1	Cl transport mod -7.1 (no result: HSV augment, ROMK mod) | KCC2 sec1 inactive | KCC2 bumet counter inactive | KCC2 secondary2 inactive | HEK counter1 inactive | KCC2 retest ouab 0.015 | HEK counter2 inactive
Cc1ccc(Cn2cc(/C=C/C(=O)O)c(-c3ccccc3)n2)cc1	none (no result: ROMK mod)
CCOC(=O)/C(C)=N/NC(=O)c1ccc([N+](=O)[O-])cc1	Cl transport mod 23 (no result: Measles CPE) | KCC2 sec1 0.0094 | KCC2 bumet counter 0.032 | KCC2 secondary2 0.038 | HEK counter1 0.034 | KCC2 retest ouab 0.039 | HEK counter2 0.025
O=c1c2cc(Cl)ccc2[nH]c(=S)n1Cc1ccccn1	Cl transport mod 9.89 (no result: ROMK mod) | KCC2 sec1 inactive | KCC2 bumet counter 0.0666 | KCC2 secondary2 0.0469 | HEK counter1 0.0357 | KCC2 retest ouab 0.0536 | HEK counter2 0.0338
O=C(NC(=S)N1CCN(c2c(Cl)cccc2[N+](=O)[O-])CC1)c1cccs1	none (no result: Cl transport mod, ROMK mod)
O=C(N/N=C/C=C\c1ccco1)c1cccs1	none (no result: Measles CPE)
O=C(CSc1ncccn1)N/N=C/c1cccs1	Cl transport mod 4.5 | KCC2 sec1 inactive | KCC2 bumet counter inactive | KCC2 secondary2 inactive | HEK counter1 inactive | KCC2 retest ouab inactive | HEK counter2 inactive
COc1ccc(-c2nc3c(n2O)CCCC3=O)cc1OC	Measles CPE 89 (no result: Cl transport mod)
CCCn1nnc(NCc2ccc(OCc3cccs3)c(OC)c2)n1	Cl transport mod -2.9 (no result: ROMK mod) | KCC2 sec1 inactive | KCC2 bumet counter inactive | KCC2 secondary2 inactive | HEK counter1 inactive | KCC2 retest ouab inconclusive | HEK counter2 inactive
O=C1CCC/C(=N/NC(=O)c2sc3ccccc3c2Cl)C1	HSV augment inconclusive (no result: Measles CPE, ROMK mod, Arbovirus inh)
O=C(O)c1ccc(N2CC3CC(C2)c2cccc(=O)n2C3)c(NC(=S)Nc2ccc(Cl)cc2Cl)c1 (centres undefined)	Cl transport mod 15 (no result: Measles CPE) | KCC2 sec1 inactive | KCC2 bumet counter 0.015 | KCC2 secondary2 inactive | HEK counter1 inconclusive | KCC2 retest ouab inconclusive | HEK counter2 inactive
O=C(NNc1nc(-c2ccccc2)cs1)c1ccccc1	Cl transport mod -5.9 (no result: HSV augment, ROMK mod) | KCC2 sec1 inactive | KCC2 bumet counter inconclusive | KCC2 secondary2 0.025 | HEK counter1 inactive | KCC2 retest ouab 0.014 | HEK counter2 inactive
COc1cc(/C=N/NC(=O)C23CC4CC(CC(C4)C2)C3)cc(Br)c1O	none
O=C(N/N=C/c1ccc2c(c1)OCO2)C(O)c1ccccc1 (centres undefined)	Cl transport mod 4.71 | KCC2 sec1 inactive | KCC2 bumet counter inactive | KCC2 secondary2 inactive | HEK counter1 inactive | KCC2 retest ouab inactive | HEK counter2 inactive
S=c1nc(-c2sccc2OCc2ccc(Cl)cc2Cl)[nH][nH]1	Cl transport mod 24 (no result: Measles CPE) | KCC2 sec1 inactive | KCC2 bumet counter 0.087 | KCC2 secondary2 inactive | HEK counter1 0.023 | KCC2 retest ouab inconclusive | HEK counter2 0.013
Cc1nc2nc(-c3ccc(Cl)cc3)cn2nc1C	none (no result: Cl transport mod, HSV augment) | KCC2 sec1 inactive | KCC2 bumet counter inactive | KCC2 secondary2 inactive | HEK counter1 inactive | KCC2 retest ouab inactive | HEK counter2 inactive
O=c1c2cc(Br)ccc2[nH]c(=S)n1Cc1cccnc1	Cl transport mod 5.43 (no result: HSV augment, ROMK mod) | KCC2 sec1 inconclusive | KCC2 bumet counter 0.0246 | KCC2 secondary2 inactive | HEK counter1 0.0136 | KCC2 retest ouab inactive | HEK counter2 0.012
O=C(N/N=C/c1cc([N+](=O)[O-])cc(Br)c1O)C12CC3CCC(CC(C3)C1)C2	Cl transport mod 8.34 (no result: Measles CPE, ROMK mod, Arbovirus inh) | KCC2 sec1 inactive | KCC2 bumet counter 0.0174 | KCC2 secondary2 inactive | HEK counter1 0.0123 | KCC2 retest ouab inconclusive | HEK counter2 inconclusive
COc1ccc(-c2nnc(SCC(=O)N3CCc4ccccc4C3)o2)cc1	Cl transport mod -3.5 | KCC2 sec1 inconclusive | KCC2 bumet counter inactive | KCC2 secondary2 inactive | HEK counter1 inconclusive | KCC2 retest ouab 0.016 | HEK counter2 inactive
